# According to PubChem BioAssay AID743398 (Broad Institute, 2014):
# In all, about 300,000 compounds went through this assay and about 3,600 (1.2%) were called active. What follows is part of a selection rich in actives, with near analogues and random picks from the rest. Values without a mark were called inactive. No stated cut-off is given here; in the data, active means activation above about 30% (passing the limit was not always enough); inconclusive means no clear call, values can overlap the other calls.
# Assay: activation of beta-catenin signaling reporter – cell-based, plate reader, single point, primary screen (AID 743398);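 further: 0% = neutral control wells and 100% = positive control wells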
# Conditions: Wnt/beta-catenin reporter cell assay, activator, at 9.35 µM, active compounds read high
row,SMILES,activation
1,Brc1ccc2c(c1)CNCc1cnnn1-2,-2.63%
2,COc1cc(OC)cc(C(=O)NCCN2CCC3(CC2)C(=O)NCN3c2ccccc2)c1,3.07%
3,CC(Cc1ccccc1)NCCC(c1ccccc1)c1ccccc1 (stereo not given),42% (active)
4,CC(Cc1ccccc1)NC=O (stereo not given),-1.03%
5,CC(=O)NC(=O)NC(C)Cc1ccccc1 (stereo not given),-4.37%
